Reference: PubChem BioAssay (Tox21)
Inconclusive results are not listed. Calls of active or inactive are those of the source. Unless noted, calls follow the shape of the dose curve; as a rule, active = well fitted curve in the direction sought with a large enough effect in the repeat runs; inconclusive = weak or mixed curves; inactive = no such curve, though single readings can be large; an effect the other way counts as inactive or inconclusive.

What was measured:
[1] = qHTS assay to identify aromatase inhibitors - cell viability counter screen (AID 743084);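 also: cells stimulated with testosterone during compound exposure; nearly all actives have a fitted effect of over 55% in size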
[2] = molecular target: Aryl hydrocarbon receptor (Homo sapiens) (UniProt P35869); experiment: qHTS assay to identify small molecule that activate the aryl hydrocarbon receptor (AhR) signaling pathway (AID 743085);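 also: HG2L7.5c1 human HepG2 liver cells with stably integrated DRE-driven firefly reporter; series mostly up to about 70 µM; nearly all actives have a fitted effect of over 15% in size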
Outline: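 Stably transfected human liver carcinoma cells (HG2L7.5c1; 20 DRE-firefly luciferase) were incubated 5 h, dosed, and kept 24 h at 37C. Agonism was scored from increased luciferase luminescence.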

[3] = qHTS assay to identify small molecule that activate the aryl hydrocarbon receptor (AhR) signaling pathway - cell viability counter screen (AID 743086);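 also: HepG2 liver cells carrying the AhR DRE luciferase reporter; series mostly up to about 70 µM; nearly all actives have a fitted effect of over 45% in size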
Outline: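 Cytotoxicity counter screen: CellTiter-Fluor signal (30 min, 37 C) in 4000 HepG2 cells/well carrying the DRE-luciferase reporter, following 24 h compound exposure at 37 C.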

[4] = molecular target: Peroxisome proliferator-activated receptor gamma (Homo sapiens) (UniProt P37231); experiment: qHTS assay to identify small molecule agonists of the peroxisome proliferator-activated receptor gamma (PPARg) signaling pathway (AID 743094; active = well fitted activation curve with a large enough effect in the signal ratio in the repeat runs, not every such curve was filed as active; the % refers to the signal ratio)
Outline: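 Beta-lactamase FRET fluorescence was the read-out after a 1 h room-temperature substrate step, following 17 h compound treatment at 37C of HEK293H cells expressing a UAS-driven bla reporter responsive to PPARg.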

[5] = molecular target: Peroxisome proliferator-activated receptor gamma (Homo sapiens) (UniProt P37231); experiment: qHTS assay to identify small molecule antagonists of the peroxisome proliferator-activated receptor gamma (PPARg) signaling pathway (AID 743191; calls by dose curve; also: series mostly up to about 63 µM; nearly all actives have a fitted effect of over 30% in size)
Outline: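 Beta-lactamase reporter under UAS control in HEK293H PPARg-bla cells; compound treatment 17 h at 37C. Read-out: fluorescence intensity after 1 h room-temperature incubation with LiveBLAzer B/G FRET substrate.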

[6] = qHTS assay to identify small molecule antagonists of the peroxisome proliferator-activated receptor gamma (PPARg) signaling pathway - cell viability counter screen (AID 743194); details: Potency: co-treated with 50 nM rosiglitazone; also: nearly all actives have a fitted effect of over 55% in size
Outline: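 Viability was measured as CellTiter-Glo luminescence in GeneBLAzer PPARg UAS-bla HEK293H cells. These cells had been exposed 17 h at 37 C to compounds together with rosiglitazone at 50 nM final, with the beta-lactamase readout taken in the same wells.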

[7] = qHTS assay for small molecule agonists of the antioxidant response element (ARE) signaling pathway (AID 743202; active = well fitted activation curve with a large enough effect in the signal ratio in the repeat runs, not every such curve was filed as active; the % refers to the signal ratio)
Outline: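 An ARE-responsive beta-lactamase gene stably integrated in HepG2 cells serves as reporter. After 5 h plating and 16 h compound incubation at 37 C, fluorescence of the B/G FRET substrate was measured.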

[8] = qHTS assay for small molecule agonists of the antioxidant response element (ARE) signaling pathway - cell viability counter screen (AID 743203; calls by dose curve; also: nearly all actives have a fitted effect of over 55% in size)
Outline: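 HepG2 cells carrying ARE-driven beta-lactamase; 2,000 cells/well; 5 hrs plating; compound pinned from DMSO; 16 hrs 37C/5% CO2; CellTiter-Glo added; 30 min RT; luminescence.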

[9] = qHTS assay for small molecule activators of the heat shock response signaling pathway - cell viability counter screen (AID 743209); also: nearly all actives have a fitted effect of over 50% in size
Outline: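 Luminescence from CellTiter-Glo, added after the beta-lactamase FRET read, gave the viability signal. Cells were HSE-bla HeLa treated with DMSO-dissolved compounds for 5 h at 37 C following overnight plating.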

[10] = qHTS assay for small molecule activators of the heat shock response signaling pathway (AID 743210; active = well fitted activation curve with a large enough effect in the signal ratio in the repeat runs, with a control signal flat, not every such curve was filed as active; the % refers to the signal ratio;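 also: HeLa cells with beta-lactamase reporter driven by heat shock elements; series mostly up to about 63 µM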)
Outline: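 In HSE-bla HeLa cells, 5 h compound incubation (37 C) precedes addition of LiveBLAzer B/G substrate; after 2.5 h at room temperature, fluorescence intensity indicates reporter induction.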

[11] = molecular target: Peroxisome proliferator-activated receptor delta (Homo sapiens) (UniProt Q03181); experiment: qHTS assay to identify small molecule agonists of the peroxisome proliferator-activated receptor delta (PPARd) signaling pathway (AID 743212; calls by dose curve)
Outline: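 HEK293H UAS-bla reporter cells, human PPARd system; compounds delivered in DMSO after 5 h plating, then at 37 C. Beta-lactamase FRET read, 2 h RT substrate step.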

[12] = qHTS assay to identify small molecule antagonists of the peroxisome proliferator-activated receptor delta (PPARd) signaling pathway - cell viability counter screen (AID 743213); also: nearly all actives have a fitted effect of over 50% in size
Outline: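 In this counter screen, HEK293H cells carrying a UAS-beta-lactamase reporter are co-treated with test compounds and 300 nM L165041 (final) for 17 h at 37 C; cell viability is quantified by CellTiter-Glo luminescence.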

[13] = molecular target: Peroxisome proliferator-activated receptor delta (Homo sapiens) (UniProt Q03181); experiment: qHTS assay to identify small molecule antagonists of the peroxisome proliferator-activated receptor delta (PPARd) signaling pathway (AID 743215; active = well fitted inhibition curve with a large enough effect in the signal ratio in the repeat runs, not every such curve was filed as active; the % refers to the signal ratio;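 also: cells stimulated with agonist L165041 at 300 nM final during compound exposure; series mostly up to about 62 µM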)
Outline: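 Read-out is beta-lactamase FRET fluorescence, measured 2 h after substrate addition at room temperature. Beforehand, UAS-bla HEK293H cells carrying the PPARd reporter were exposed to compounds with L165041 at 300 nM final for 17 h at 37 C.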

[14] = molecular target: Bile acid receptor (Homo sapiens) (UniProt Q96RI1); experiment: qHTS assay to identify small molecule antagonists of the farnesoid-X-receptor (FXR) signaling pathway (AID 743217; active = well fitted inhibition curve with a large enough effect in the signal ratio in the repeat runs, not every such curve was filed as active; the % refers to the signal ratio)
Outline: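 HEK 293T FXR-UAS-bla, 5000 cells/well; compound + CDCA 50 uM final; 16 h, 37 °C; B/G FRET substrate 2 h RT; fluorescence.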

[15] = qHTS assay to identify small molecule agonists of the farnesoid-X-receptor (FXR) signaling pathway - cell viability counter screen (AID 743218); also: nearly all actives have a fitted effect of over 45% in size
Outline: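 HEK 293T FXR-bla cells; 5 h pre-incubation, 16 h compound exposure at 37 C; LiveBLAzer substrate 2 h RT, then CellTiter-Glo 30 min RT, luminescence.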

[16] = molecular target: Bile acid receptor (Homo sapiens) (UniProt Q96RI1); experiment: qHTS assay to identify small molecule agonists of the farnesoid-X-receptor (FXR) signaling pathway (AID 743220; active = well fitted activation curve with a large enough effect in the signal ratio in the repeat runs, not every such curve was filed as active; the % refers to the signal ratio)
Outline: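 Beta-lactamase reporter under UAS control in GeneBLAzer FXR HEK 293T cells (5000/well) measured with LiveBLAzer FRET substrate after 2 h at room temperature. Compound exposure lasted 16 h at 37C.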

[17] = qHTS assay to identify small molecule antagonists of the farnesoid-X-receptor (FXR) signaling pathway - cell viability counter screen (AID 743221; active = well fitted cell-killing curve with a large enough effect in the repeat runs, not every such curve was filed as active; also: nearly all actives have a fitted effect of over 50% in size)
Outline: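 Here viability was scored by luminescence after CellTiter-Glo addition to wells already read for beta-lactamase. Prior treatment: compound plus CDCA (50 uM final), 16 h, 37 C, HEK 293T FXR-bla cells.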

[18] = molecular target: Vitamin D3 receptor (Homo sapiens) (UniProt P11473); experiment: qHTS assay to identify small molecule agonists of the vitamin D receptor (VDR) signaling pathway (AID 743222; calls by dose curve)
Outline: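 VDR-bla cells, 2,000/well; 4 h preincubation 37C; cpd (DMSO) 16 h; LiveBLAzer B/G substrate 2 h RT; fluorescence intensity read.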

[19] = molecular target: Vitamin D3 receptor (Homo sapiens) (UniProt P11473); experiment: qHTS assay to identify small molecule antagonists of the vitamin D receptor (VDR) signaling pathway (AID 743223; active = well fitted inhibition curve with a large enough effect in the signal ratio in the repeat runs, not every such curve was filed as active; the % refers to the signal ratio)
Outline: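 Inhibition of agonist-driven VDR signalling is scored in VDR-bla cells: 3 nM final 1alpha,25-dihydroxyvitamin D3 plus compound, 16 h at 37C, then beta-lactamase detection by FRET substrate fluorescence after 2 h.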

[20] = qHTS assay to identify small molecule agonists of the peroxisome proliferator-activated receptor delta (PPARd) signaling pathway - cell viability counter screen (AID 743211); also: nearly all actives have a fitted effect of over 55% in size
Outline: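 In the same wells used for beta-lactamase reporter measurement, cytotoxicity is scored by CellTiter-Glo. HEK293H PPARd-bla cells receive compound for 17 h at 37C following a 5 h settling period.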

Measured: Potency

Chain of Vitamin D3 receptor (Homo sapiens) (P11473 whole entry, looked up): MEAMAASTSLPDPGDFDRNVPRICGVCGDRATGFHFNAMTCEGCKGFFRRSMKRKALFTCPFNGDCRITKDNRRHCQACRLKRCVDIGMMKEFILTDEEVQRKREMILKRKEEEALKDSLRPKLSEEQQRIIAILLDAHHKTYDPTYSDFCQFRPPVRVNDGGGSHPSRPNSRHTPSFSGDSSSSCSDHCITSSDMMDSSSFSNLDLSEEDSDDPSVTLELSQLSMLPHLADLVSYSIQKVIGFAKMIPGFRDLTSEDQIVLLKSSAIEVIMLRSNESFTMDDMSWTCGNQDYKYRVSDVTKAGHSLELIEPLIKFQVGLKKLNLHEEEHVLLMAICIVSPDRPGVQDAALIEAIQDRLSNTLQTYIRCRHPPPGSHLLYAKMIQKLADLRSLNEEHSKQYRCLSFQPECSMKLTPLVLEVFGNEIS
Chain of Bile acid receptor (Homo sapiens) (Q96RI1 whole entry, looked up): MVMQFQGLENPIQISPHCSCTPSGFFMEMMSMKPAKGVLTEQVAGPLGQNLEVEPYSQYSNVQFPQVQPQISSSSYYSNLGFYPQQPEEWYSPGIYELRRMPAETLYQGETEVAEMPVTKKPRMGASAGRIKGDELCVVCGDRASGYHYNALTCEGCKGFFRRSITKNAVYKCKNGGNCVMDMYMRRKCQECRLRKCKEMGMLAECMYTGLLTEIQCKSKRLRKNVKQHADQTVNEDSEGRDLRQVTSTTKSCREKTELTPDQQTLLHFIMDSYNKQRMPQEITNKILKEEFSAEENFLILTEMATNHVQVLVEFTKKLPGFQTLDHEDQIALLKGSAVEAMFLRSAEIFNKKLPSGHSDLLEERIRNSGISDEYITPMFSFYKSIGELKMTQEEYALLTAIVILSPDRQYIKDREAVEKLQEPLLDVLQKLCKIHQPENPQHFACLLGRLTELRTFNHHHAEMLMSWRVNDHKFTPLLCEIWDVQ
Chain of Peroxisome proliferator-activated receptor gamma (Homo sapiens) (P37231 whole entry, looked up): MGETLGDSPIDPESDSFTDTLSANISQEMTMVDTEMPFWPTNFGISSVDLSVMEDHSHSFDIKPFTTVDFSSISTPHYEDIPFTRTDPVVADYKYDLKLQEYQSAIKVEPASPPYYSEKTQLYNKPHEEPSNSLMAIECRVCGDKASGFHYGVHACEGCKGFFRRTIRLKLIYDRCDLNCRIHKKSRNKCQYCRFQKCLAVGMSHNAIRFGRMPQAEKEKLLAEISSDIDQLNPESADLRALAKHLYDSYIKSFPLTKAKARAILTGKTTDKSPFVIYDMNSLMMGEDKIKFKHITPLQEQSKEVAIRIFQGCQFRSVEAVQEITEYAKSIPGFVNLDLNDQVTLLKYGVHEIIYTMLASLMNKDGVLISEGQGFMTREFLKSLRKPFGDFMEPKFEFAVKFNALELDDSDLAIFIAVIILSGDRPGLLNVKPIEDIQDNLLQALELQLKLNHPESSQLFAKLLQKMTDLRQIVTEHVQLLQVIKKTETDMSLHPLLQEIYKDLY
Chain of Aryl hydrocarbon receptor (Homo sapiens) (P35869 whole entry, looked up): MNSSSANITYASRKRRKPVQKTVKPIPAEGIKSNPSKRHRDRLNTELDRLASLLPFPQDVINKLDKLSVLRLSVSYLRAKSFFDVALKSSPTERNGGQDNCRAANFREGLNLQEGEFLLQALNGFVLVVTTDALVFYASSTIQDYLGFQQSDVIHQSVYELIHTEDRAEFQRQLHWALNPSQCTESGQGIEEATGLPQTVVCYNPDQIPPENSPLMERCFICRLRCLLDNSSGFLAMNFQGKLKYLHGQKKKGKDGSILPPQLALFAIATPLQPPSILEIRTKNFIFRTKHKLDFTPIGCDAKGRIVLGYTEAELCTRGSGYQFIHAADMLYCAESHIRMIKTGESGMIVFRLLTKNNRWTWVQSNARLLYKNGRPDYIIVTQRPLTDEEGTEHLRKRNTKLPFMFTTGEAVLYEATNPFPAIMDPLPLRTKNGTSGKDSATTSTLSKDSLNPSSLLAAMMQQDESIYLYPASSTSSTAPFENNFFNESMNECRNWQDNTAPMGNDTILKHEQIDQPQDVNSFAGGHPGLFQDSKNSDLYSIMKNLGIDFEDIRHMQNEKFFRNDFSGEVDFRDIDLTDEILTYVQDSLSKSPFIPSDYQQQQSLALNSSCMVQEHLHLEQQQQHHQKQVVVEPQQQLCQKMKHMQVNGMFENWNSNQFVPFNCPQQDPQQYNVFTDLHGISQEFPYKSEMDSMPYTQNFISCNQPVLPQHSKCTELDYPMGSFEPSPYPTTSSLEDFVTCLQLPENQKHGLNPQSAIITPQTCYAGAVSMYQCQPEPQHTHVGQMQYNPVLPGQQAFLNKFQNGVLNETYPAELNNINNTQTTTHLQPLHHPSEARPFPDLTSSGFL
Chain of Peroxisome proliferator-activated receptor delta (Homo sapiens) (Q03181 whole entry, looked up): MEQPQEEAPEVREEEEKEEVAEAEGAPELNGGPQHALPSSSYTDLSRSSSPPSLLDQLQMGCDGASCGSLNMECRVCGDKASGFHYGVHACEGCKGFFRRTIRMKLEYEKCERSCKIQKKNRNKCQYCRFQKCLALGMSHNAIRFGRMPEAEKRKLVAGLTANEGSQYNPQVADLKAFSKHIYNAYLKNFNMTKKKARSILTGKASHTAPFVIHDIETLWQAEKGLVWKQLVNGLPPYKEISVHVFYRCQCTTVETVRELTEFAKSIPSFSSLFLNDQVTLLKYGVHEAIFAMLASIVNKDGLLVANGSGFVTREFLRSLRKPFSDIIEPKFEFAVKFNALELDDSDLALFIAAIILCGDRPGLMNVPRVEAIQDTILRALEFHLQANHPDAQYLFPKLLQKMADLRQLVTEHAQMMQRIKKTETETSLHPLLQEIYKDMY

CC1C(=O)C[C@]2(C(C)C)C[C@H]12 (some centres not stated)
inactive: [1] | [2] | [3] | [4] | [5] | [6] | [7] | [8] | [9] | [10] | [11] | [12] | [13] | [14] | [15] | [16] | [17] | [18] | [19]

BrCC(Br)C1CCC(Br)C(Br)C1 (configuration not stated)
inactive: [1] | [2] | [3] | [4] | [5] | [6] | [8] | [9] | [10] | [20] | [15] | [17]

CCC(Br)(CC)C(=O)NC(N)=O
inactive: [1] | [2] | [3] | [4] | [5] | [6] | [8] | [9] | [10] | [20] | [11] | [12] | [13] | [14] | [15] | [16] | [17] | [18] | [19]

COc1cc(Cl)c(OC)cc1Cl
inactive: [1] | [2] | [3] | [4] | [5] | [6] | [8] | [9] | [10] | [20] | [12] | [15] | [17] | [18]

Nc1nc(N)nc(N)n1
inactive: [1] | [2] | [3] | [4] | [5] | [7] | [8] | [9] | [10] | [20] | [11] | [12] | [13] | [14] | [15] | [16] | [17] | [18] | [19]

COc1cc(CC(C)N)cc2c1OCO2 (configuration not stated)
inactive: [1] | [2] | [3] | [4] | [5] | [6] | [8] | [9] | [10] | [20] | [11] | [12] | [13] | [14] | [15] | [16] | [17]

COC(N)=O
inactive: [1] | [2] | [3] | [4] | [5] | [6] | [8] | [9] | [10] | [20] | [11] | [12] | [13] | [14] | [16] | [17] | [18]

Cc1c(F)c(F)c(COC(=O)C2C(/C=C(\Cl)C(F)(F)F)C2(C)C)c(F)c1F (configuration not stated)
inactive: [1] | [2] | [3] | [4] | [5] | [6] | [8] | [9] | [10] | [13] | [15] | [16] | [17] | [18] | [19]
